Results as given in paper PMC8769072, “Proteome‐scale mapping of binding sites in the unstructured regions of the human proteome” (Molecular Systems Biology, 2022).

Target: YES1 90-152, P07947
Sequence (P07947 90-152): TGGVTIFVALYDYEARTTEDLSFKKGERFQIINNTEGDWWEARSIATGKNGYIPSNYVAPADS

Row | Binder | selected by phage display
1 | PTPSSPLPSVPVSVPA [PLEKHN1, Q494U1] | confidence 3 (active)
2 | LPLPPLPGAGIPPPPP [FMN2, Q9NZ56] | confidence 2 (active)
3 | ELPLLPPPPSLPTIGA [SETD5, Q9C0A6] | confidence 3 (active)
4 | LQRTLPSVPPDTKLSK [TCF24, Q7RTU0] | confidence 2 (active)
5 | SRALPATPQLPSRSGV [WIPF1, O43516] | confidence 3 (active)
6 | LPPPPPPDRPYSVGAE [CBL, P22681] | confidence 4 (active)
7 | AAPTLGHRTLPLLPSL [PRRT4, C9JH25] | confidence 2 (active)
8 | AAVGVSKPLPSVPPSI [MADD, Q8WXG6] | confidence 2 (active)
9 | TKTPPRDLPTIPGVTS [EIF4EBP1, Q13541] | confidence 3 (active)
10 | TLTDLPLLPGVPMAGD [LRRC46, Q96FV0] | confidence 2 (active)
11 | QPLPPAPTSVPPAAFP [PER1, O15534] | confidence 2 (active)
12 | PLPPPPPLPKIQPLEP [ZBTB21, Q9ULJ3] | confidence 2 (active)
13 | TSTLPPLPLPPLLPGD [CDK12, Q9NYV4] | confidence 3 (active)
14 | TVELEEKRFRTLPLVP [ELL3, Q9HB65] | confidence 3 (active)
15 | TAGPGRPLPQRPMPDQ [ZFHX2, Q9C0A1] | confidence 2 (active)
16 | LPSAESLSRRPLPALP [EFS, O43281] | confidence 3 (active)

Row | Binder | selected by phage display
17 | SERELPQPPPLLSPQN [SAMD11, Q96NU1] | confidence 4 (active)
18 | QPAVFPPSFRELPPPP [IFT52, Q9Y366] | confidence 4 (active)
19 | RPLPSPAPPPPQLLEA [KIF26A, Q9ULI4] | confidence 2 (active)
20 | LPSLPLEPSLLSGVVQ [LRP10, Q7Z4F1] | confidence 2 (active)
21 | PQKEGERALPSIPKLA [PTK2, Q05397] | confidence 3 (active)
22 | NQQKALPPPPASIPPP [FMN1, Q68DA7] | confidence 2 (active)
23 | FAGLPLPLPPTSQGLS [PROSER1, Q86XN7] | confidence 3 (active)
24 | TFRWTSLTRELPPPPP [KMT2B, Q9UMN6] | confidence 2 (active)
25 | APTLPLPPPPGFPPLP [SETD1B, Q9UPS6] | confidence 3 (active)
26 | KDRPLPPAPLSPAPGP [MAP1A, P78559] | confidence 3 (active)
27 | QQQQQQLPALPPTPQQ [R3HDM2, Q9Y2K5] | confidence 2 (active)
28 | QLGDLPPKPQLSDLPP [ASAP1, Q9ULH1] | confidence 2 (active)
29 | PGRGLPQLPSSAYSVD [ST5, P78524] | confidence 4 (active)
30 | DKTSSIQSRPLPSPPK [BCAR1, P56945] | confidence 2 (active)
31 | RLSLEGLPSLPSMHEY [IRS2, Q9Y4H2] | confidence 3 (active)
